# In paper PMC11006913:
# Where a chain is given by its changes, count along the chain named.
# Experiments:
# Experiment in all cases: PBM; 200 nM protein, PBS
# Conditions in all cases: dsDNA, one strand shown
# HOXB4 [1] = target: HOXB4 (Homo sapiens, UniProt P17483 148-234)
# SIX6 [2] = target: T1, SIX6 (Homo sapiens, UniProt O95475 114-200, L167I)
# T1 sequence: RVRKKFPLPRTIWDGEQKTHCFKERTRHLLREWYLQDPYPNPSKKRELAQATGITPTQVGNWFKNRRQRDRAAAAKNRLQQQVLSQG
# SIX6 [3] = target: T2, SIX6 (Homo sapiens, UniProt O95475 114-200, L143V)
# T2 sequence: T1 sequence with L30V, I54L
# SIX6 [4] = target: T3, SIX6 (Homo sapiens, UniProt O95475 114-200, H141N)
# T3 sequence: T1 sequence with H28N, I54L
# SIX6 [5] = target: T4, SIX6 (Homo sapiens, UniProt O95475 114-200, T165P)
# T4 sequence: T1 sequence with T52P, I54L
# SIX6 [6] = target: T5, SIX6 (Homo sapiens, UniProt O95475 114-200, L167M)
# T5 sequence: T1 sequence with I54M
# SIX6 [7] = target: T6, SIX6 (Homo sapiens, UniProt O95475 114-200, L143M)
# T6 sequence: T1 sequence with L30M, I54L
# SIX6 [8] = target: T7, SIX6 (Homo sapiens, UniProt O95475 114-200, L143I)
# T7 sequence: T1 sequence with L30I, I54L
# SIX6 [9] = target: T8, SIX6 (Homo sapiens, UniProt O95475 114-200, T165G)
# T8 sequence: T1 sequence with T52G, I54L
# SIX6 [10] = target: T9, SIX6 (Homo sapiens, UniProt O95475 114-200, T139Q)
# T9 sequence: T1 sequence with T26Q, I54L
# HOXB4 [11] = target: HOXB4 (Homo sapiens, UniProt P17483 148-234, V174I)
# HOXD13 [12] = target: HOXD13 (Homo sapiens, UniProt P35453 263-343, T313R)
# SIX6 [13] = target: T10, SIX6 (Homo sapiens, UniProt O95475 114-200, T165A)
# T10 sequence: T1 sequence with T52A, I54L
# HOXD13 [14] = target: HOXD13 (Homo sapiens, UniProt P35453 263-343)
# SIX6 [15] = target: T11, SIX6 (Homo sapiens, UniProt O95475 114-200, L167V)
# T11 sequence: T1 sequence with I54V
# SIX6 [16] = target: T12, SIX6 (Homo sapiens, UniProt O95475 114-200)
# T12 sequence: T1 sequence with I54L
# SIX6 [17] = target: T13, SIX6 (Homo sapiens, UniProt O95475 114-200, T165I)
# T13 sequence: T1 sequence with T52I, I54L
# HOXD13 [18] = target: HOXD13 (Homo sapiens, UniProt P35453 263-343, T313A)
# VENTX [19] = target: T14, VENTX (Homo sapiens, UniProt O95231 78-163, R121Q)
# T14 sequence: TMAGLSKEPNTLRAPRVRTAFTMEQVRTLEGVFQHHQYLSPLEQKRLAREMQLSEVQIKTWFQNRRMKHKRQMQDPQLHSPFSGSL
# HOXA4 [20] = target: HOXA4 (Homo sapiens, UniProt Q00056 201-287, W262R)
# VENTX [21] = target: T15, VENTX (Homo sapiens, UniProt O95231 78-163)
# T15 sequence: T14 sequence with Q44R
# VENTX [22] = target: T16, VENTX (Homo sapiens, UniProt O95231 78-163, Y115F)
# T16 sequence: T14 sequence with Y38F, Q44R
# HOXA2 [23] = target: HOXA2 (Homo sapiens, UniProt O43364 129-215, R185T)
# HOXA4 [24] = target: HOXA4 (Homo sapiens, UniProt Q00056 201-287, R217L)
# HOXA2 [25] = target: HOXA2 (Homo sapiens, UniProt O43364 129-215, R185K)
# HOXA4 [26] = target: HOXA4 (Homo sapiens, UniProt Q00056 201-287)
# VAX1 [27] = target: VAX1 (Homo sapiens, UniProt Q5SQQ9 86-172)
# VAX1 [28] = target: VAX1 (Homo sapiens, UniProt Q5SQQ9 86-172, T142I)
# HOXA2 [29] = target: HOXA2 (Homo sapiens, UniProt O43364 129-215, Y150S)
# HOXA4 [30] = target: HOXA4 (Homo sapiens, UniProt Q00056 201-287, W262F)
# HOXA2 [31] = target: HOXA2 (Homo sapiens, UniProt O43364 129-215)
# VAX1 [32] = target: VAX1 (Homo sapiens, UniProt Q5SQQ9 86-172, K157R)
# Sequence of VAX1 (Homo sapiens, UniProt Q5SQQ9 86-172, K157R) (Q5SQQ9 86-172 K157R): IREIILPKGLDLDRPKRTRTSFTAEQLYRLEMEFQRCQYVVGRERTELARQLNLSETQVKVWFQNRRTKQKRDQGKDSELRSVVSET
# Sequence of HOXB4 (Homo sapiens, UniProt P17483 148-234) (P17483 148-234): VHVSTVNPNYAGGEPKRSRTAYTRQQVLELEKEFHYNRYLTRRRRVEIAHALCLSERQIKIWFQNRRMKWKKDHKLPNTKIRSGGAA
# Sequence of HOXB4 (Homo sapiens, UniProt P17483 148-234, V174I) (P17483 148-234 V174I): as the sequence (P17483 148-234) above, with V27I counted along it
# Sequence of VAX1 (Homo sapiens, UniProt Q5SQQ9 86-172) (Q5SQQ9 86-172): as the sequence (Q5SQQ9 86-172 K157R) above, with R72K counted along it
# Sequence of HOXA2 (Homo sapiens, UniProt O43364 129-215, Y150S) (O43364 129-215 Y150S): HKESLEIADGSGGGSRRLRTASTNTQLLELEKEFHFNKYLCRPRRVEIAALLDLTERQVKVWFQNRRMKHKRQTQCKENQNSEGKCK
# Sequence of VAX1 (Homo sapiens, UniProt Q5SQQ9 86-172, T142I) (Q5SQQ9 86-172 T142I): as the sequence (Q5SQQ9 86-172 K157R) above, with T57I, R72K counted along it
# Sequence of HOXA2 (Homo sapiens, UniProt O43364 129-215) (O43364 129-215): as the sequence (O43364 129-215 Y150S) above, with S22Y counted along it
# Sequence of HOXD13 (Homo sapiens, UniProt P35453 263-343, T313R) (P35453 263-343 T313R): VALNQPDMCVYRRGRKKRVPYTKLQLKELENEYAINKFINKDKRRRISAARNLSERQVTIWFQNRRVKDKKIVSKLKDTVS
# Sequence of HOXA2 (Homo sapiens, UniProt O43364 129-215, R185K) (O43364 129-215 R185K): as the sequence (O43364 129-215 Y150S) above, with S22Y, R57K counted along it
# Sequence of HOXD13 (Homo sapiens, UniProt P35453 263-343, T313A) (P35453 263-343 T313A): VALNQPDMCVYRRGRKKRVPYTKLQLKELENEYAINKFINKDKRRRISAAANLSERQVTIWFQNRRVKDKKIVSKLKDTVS
# Sequence of HOXA4 (Homo sapiens, UniProt Q00056 201-287, W262R) (Q00056 201-287 W262R): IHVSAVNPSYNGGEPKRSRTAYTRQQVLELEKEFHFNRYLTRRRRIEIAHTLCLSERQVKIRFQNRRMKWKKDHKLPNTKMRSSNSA
# Sequence of HOXA4 (Homo sapiens, UniProt Q00056 201-287, W262F) (Q00056 201-287 W262F): as the sequence (Q00056 201-287 W262R) above, with R62F counted along it
# Sequence of HOXA4 (Homo sapiens, UniProt Q00056 201-287) (Q00056 201-287): as the sequence (Q00056 201-287 W262R) above, with R62W counted along it
# Sequence of HOXA2 (Homo sapiens, UniProt O43364 129-215, R185T) (O43364 129-215 R185T): as the sequence (O43364 129-215 Y150S) above, with S22Y, R57T counted along it
# Sequence of HOXA4 (Homo sapiens, UniProt Q00056 201-287, R217L) (Q00056 201-287 R217L): as the sequence (Q00056 201-287 W262R) above, with R17L, R62W counted along it
# Sequence of HOXD13 (Homo sapiens, UniProt P35453 263-343) (P35453 263-343): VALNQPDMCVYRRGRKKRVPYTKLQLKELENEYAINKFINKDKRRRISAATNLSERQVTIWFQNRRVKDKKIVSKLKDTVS
sequence,measurement,setting,value
GCCGCTCC,binding signal,HOXB4 [1],"7.92 upbm affinity estimate (log intensity, higher = more binding, comparable within an allelic series)"
same,binding signal,SIX6 [2],"9.16 upbm affinity estimate (log intensity, higher = more binding, comparable within an allelic series)"
same,binding signal,SIX6 [3],"8.94 upbm affinity estimate (log intensity, higher = more binding, comparable within an allelic series)"
same,binding signal,SIX6 [4],"9.15 upbm affinity estimate (log intensity, higher = more binding, comparable within an allelic series)"
same,binding signal,SIX6 [5],"8.87 upbm affinity estimate (log intensity, higher = more binding, comparable within an allelic series)"
same,binding signal,SIX6 [6],"9.07 upbm affinity estimate (log intensity, higher = more binding, comparable within an allelic series)"
same,binding signal,SIX6 [7],"9.12 upbm affinity estimate (log intensity, higher = more binding, comparable within an allelic series)"
same,binding signal,SIX6 [8],"8.99 upbm affinity estimate (log intensity, higher = more binding, comparable within an allelic series)"
same,binding signal,SIX6 [9],"9.14 upbm affinity estimate (log intensity, higher = more binding, comparable within an allelic series)"
same,binding signal,SIX6 [10],"9.17 upbm affinity estimate (log intensity, higher = more binding, comparable within an allelic series)"
same,binding signal,HOXB4 [11],"7.92 upbm affinity estimate (log intensity, higher = more binding, comparable within an allelic series)"
same,binding signal,HOXD13 [12],"9.38 upbm affinity estimate (log intensity, higher = more binding, comparable within an allelic series)"
same,binding signal,SIX6 [13],"9.12 upbm affinity estimate (log intensity, higher = more binding, comparable within an allelic series)"
same,binding signal,HOXD13 [14],"9.56 upbm affinity estimate (log intensity, higher = more binding, comparable within an allelic series)"
same,binding signal,SIX6 [15],"9.06 upbm affinity estimate (log intensity, higher = more binding, comparable within an allelic series)"
same,binding signal,SIX6 [16],"9.12 upbm affinity estimate (log intensity, higher = more binding, comparable within an allelic series)"
same,binding signal,SIX6 [17],"9.09 upbm affinity estimate (log intensity, higher = more binding, comparable within an allelic series)"
same,binding signal,HOXD13 [18],"9.61 upbm affinity estimate (log intensity, higher = more binding, comparable within an allelic series)"
CTAATGAG,binding signal,HOXB4 [1],"13 upbm affinity estimate (log intensity, higher = more binding, comparable within an allelic series)"
same,binding signal,VENTX [19],"11.9 upbm affinity estimate (log intensity, higher = more binding, comparable within an allelic series)"
same,binding signal,HOXA4 [20],"10.5 upbm affinity estimate (log intensity, higher = more binding, comparable within an allelic series)"
same,binding signal,VENTX [21],"12.6 upbm affinity estimate (log intensity, higher = more binding, comparable within an allelic series)"
same,binding signal,VENTX [22],"12 upbm affinity estimate (log intensity, higher = more binding, comparable within an allelic series)"
same,binding signal,HOXA2 [23],"13.3 upbm affinity estimate (log intensity, higher = more binding, comparable within an allelic series)"
same,binding signal,HOXA4 [24],"11.8 upbm affinity estimate (log intensity, higher = more binding, comparable within an allelic series)"
same,binding signal,HOXB4 [11],"13.6 upbm affinity estimate (log intensity, higher = more binding, comparable within an allelic series)"
same,binding signal,HOXA2 [25],"13.6 upbm affinity estimate (log intensity, higher = more binding, comparable within an allelic series)"
same,binding signal,HOXA4 [26],"13.8 upbm affinity estimate (log intensity, higher = more binding, comparable within an allelic series)"
same,binding signal,VAX1 [27],"13.6 upbm affinity estimate (log intensity, higher = more binding, comparable within an allelic series)"
same,binding signal,VAX1 [28],"13.3 upbm affinity estimate (log intensity, higher = more binding, comparable within an allelic series)"
same,binding signal,HOXA2 [29],"10.6 upbm affinity estimate (log intensity, higher = more binding, comparable within an allelic series)"
same,binding signal,HOXA4 [30],"11.6 upbm affinity estimate (log intensity, higher = more binding, comparable within an allelic series)"
same,binding signal,HOXA2 [31],"12.8 upbm affinity estimate (log intensity, higher = more binding, comparable within an allelic series)"
same,binding signal,VAX1 [32],"13.4 upbm affinity estimate (log intensity, higher = more binding, comparable within an allelic series)"
